Out of some 220,000 compounds screened, about 830 (0.38%) were called active. The list is a sample of the results. Potency and affinity values are given separately. Values without a mark were called inactive.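 Rule for the calls: active = compound inhibiting the enzyme by more than half at any dose during confirmatory dose-response retesting; inconclusive = strong single-dose inhibitors picked by rank but not retested; inactive = the rest.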
The compounds below were run against Leucine aminopeptidase (Plasmodium falciparum (isolate 3D7)) (UniProt Q8IL11) (assay: P. falciparum M17LAP inhibitors, primary screen, biochemical, fluorogenic H-Leu-NHMec substrate, 1536-well (AID 1619;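 note: plate controls were full reaction with DMSO carrier for no effect and no enzyme background for full effect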)). Details: recombinant M17LAP, H-Leu-NHMec fluorogenic kinetic assay; at 30 µM; hits give high values.
Leucine aminopeptidase (Plasmodium falciparum (isolate 3D7)), sequence (Q8IL11 whole entry, looked up): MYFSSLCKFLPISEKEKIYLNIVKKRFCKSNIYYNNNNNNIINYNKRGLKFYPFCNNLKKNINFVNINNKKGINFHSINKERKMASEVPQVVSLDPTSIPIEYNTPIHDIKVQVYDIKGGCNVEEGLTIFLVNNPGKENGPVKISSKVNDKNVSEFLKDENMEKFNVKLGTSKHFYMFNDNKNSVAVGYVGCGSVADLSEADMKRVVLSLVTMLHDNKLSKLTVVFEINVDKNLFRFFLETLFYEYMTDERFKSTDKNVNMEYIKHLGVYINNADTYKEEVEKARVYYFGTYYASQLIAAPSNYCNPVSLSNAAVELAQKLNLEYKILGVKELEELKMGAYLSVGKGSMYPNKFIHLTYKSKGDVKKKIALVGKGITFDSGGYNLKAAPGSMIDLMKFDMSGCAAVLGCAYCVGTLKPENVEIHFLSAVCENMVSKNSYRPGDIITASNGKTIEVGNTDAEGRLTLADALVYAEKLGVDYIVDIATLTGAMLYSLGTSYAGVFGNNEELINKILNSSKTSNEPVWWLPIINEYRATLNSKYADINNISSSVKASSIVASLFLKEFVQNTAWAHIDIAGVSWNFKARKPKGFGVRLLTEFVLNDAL

SMILES | inhibition
CCOC(=O)c1nnn(-c2nonc2-n2cccc2)c1CCl | 7.36%
COC(=O)CN(c1ccccc1OC)S(=O)(=O)c1ccccc1 | -2.64%
Cc1ccc(C)c(NC2=C(Cl)C(=O)OC2OC(C)C)c1 (stereo unspecified) | -15.8%
CC(=O)N1CCC(N(C(=O)Nc2ccc(F)cc2)C2CCCC2)CC1 | 11%
CC(C)(C)c1ccc(C(=O)c2c[nH]c(C(=O)NCC3CCCO3)c2)cc1 (stereo unspecified) | -3.09%
NC(=O)c1ncc(C(F)(F)F)cc1Oc1cccc(C(F)(F)F)c1 | -2.19%
Cc1cc(C)nc(NC(=O)C2c3ccccc3Oc3ccccc32)n1 | 5.07%
CCN(CC)CCNc1nc(-c2cccs2)c(CC(=O)O)s1 | 0.71%
CCCc1cc(C(=O)Nc2sc(C)c(CC)c2C#N)no1 | 3.41%
O=C(CSc1nnc(-c2ccccc2)n1Cc1ccccc1)NNC(=O)c1ccccc1O | 10.4%
O=C(Nc1ccc(O)cc1)c1ccc2c(c1)C(=O)N(Cc1ccco1)C2=O | 13.2%
O=C(CN1C(=O)S/C(=C\c2ccccc2)C1=O)NNC(=O)c1ccccc1O | 9.15%
O=C1/C(=C\c2ccco2)SC(=S)N1Cc1ccccc1 | 21.4%
O=C(Nc1ccc(O)cc1C(=O)O)c1ccc2c(c1)C(=O)N(Cc1ccco1)C2=O | -9.39%
COC(=O)C1=C(C)N(Cc2ccccc2)C(=O)/C1=C\c1ccco1 | 23.3%
O=C(O)c1ccc(COc2ccccc2/C=C2\NC(=O)N(Cc3ccccc3)C2=O)cc1 | 20.1%
O=C(NNC(=O)c1ccccc1O)c1ccco1 | 20.5%
Cc1cccc(C(=O)NCCC(=O)Nc2nc(C)c(Cc3ccc4c(c3)OCO4)s2)c1 | -0.81%
CC(C)NC(=S)N1CCN(c2ncccn2)CC1 | -3.12%
COc1ccc(C(=O)NC2CCN(C(=S)Nc3ccc(C)cc3)CC2)cc1 | 3.35%
O=C(NC(Cc1ccccc1)C(=O)NC1CC1)OCc1ccccc1 (stereo unspecified) | 9.99%
CCCOc1ccc(OCCSc2nnc(N)s2)cc1 | -4.02%
Cc1cc(C)c(/C=N/NC(=O)c2nnn(-c3nonc3N)c2COc2ccc(F)cc2)c(C)c1 | 11.6%
CC(=O)Nc1nc(COc2ccccc2)cs1 | -12.2%
O=[N+]([O-])c1ccc(N2CCN(S(=O)(=O)c3ccccc3)CC2)cc1NCCN1CCOCC1 | -0.09%
CCOC(=O)c1cc(NC(=O)c2cccnc2)ccc1N1CCOCC1 | -6.5%

Reference: PubChem BioAssay AID1619 (SRMLSC, 2009)
